8 compounds from PubChem BioAssay (Tox21) can be followed below.

Where “and” joins values, the source holds several entries; their conditions need not be identical. Equal entries are not always repeated. Inconclusive results are not listed. Where a structure was tested more than once in an assay, its records may differ in their call. Calls of active or inactive are those of the source. Unless noted, the call rests on the fitted dose curve; in most records, active means well fitted curve in the direction sought with a large enough effect in the repeat runs; inconclusive means weak or mixed curves; inactive means no such curve, though single readings can be large; an effect the other way counts as inactive or inconclusive.

A short description of assay [1]: qHTS assay for small molecule agonists of the p53 signaling pathway (AID 651631; calls by dose curve; further: nearly all actives have a fitted effect of over 15% in size). The method in brief: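 Stably transfected HCT-116 cells (beta-lactamase behind p53 response elements) get compounds after a 5 h settling period; 16 h later at 37 °C, FRET substrate is loaded and fluorescence read after 2 h.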
In general terms: qHTS replaces the single test concentration by a dilution series.

Assay [2] can be described thus: qHTS assay for small molecule agonists of the p53 signaling pathway - cell viability (AID 651633; calls by dose curve;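 further: p53RE-bla HCT reporter cells with a stable beta-lactamase p53 reporter; series mostly up to about 83 µM; nearly all actives have a fitted effect of over 30% in size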). In outline:
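p53RE-bla cells, seeded at 4,000 per well and rested 5 h at 37 C/5% CO2, received compounds in DMSO for 16 h at 37 C. CellTiter-Glo was then added, and luminescence was read after 30 min at room temperature to gauge cytotoxicity.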

A short description of assay [3]: qHTS assay to test for compound auto fluorescence at 460 nm (blue) in HEK293 cells (AID 720678). The method in brief:
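Intrinsic compound fluorescence is recorded in live HEK293 cultures after overnight incubation at 37C, 5% CO2, using excitation 405 nm and emission 460 nm. Values are referenced to triamterene.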

Assay [4] can be described thus: qHTS assay to test for compound auto fluorescence at 590 nm (red) in HEK293 cells (AID 720679). The method in brief: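 Red autofluorescence, HEK293 cells: 2,000 cells/well; attach 4-5 hr 37C; add 23 nL cpd or DMSO; incubate o/n 37C 5% CO2; read Ex540/Em590; Rose Bengal sodium reference.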
Assay [5] is described as follows: qHTS assay to test for compound auto fluorescence at 535 nm (green) in HEK293 cells (AID 720680).
A short description of assay [6]: qHTS assay to test for compound auto fluorescence at 590 nm (red) in HepG2 cell free culture (AID 720684). In outline:
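Ex 540 / Em 590 nm read of compound in cell-free MEM (10% FBS). Rose Bengal sodium reference.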

Assay [7] can be described thus: qHTS assay for identifying genotoxic compounds that show differential cytotoxicity against isogenic chicken DT40 cell lines with known DNA damage response pathways - wild type cell line (AID 743012). Further: nearly all actives have a fitted effect of over 60% in size. Further: potency means the concentration at half of the fitted maximal effect. The method in brief:
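CellTiter-Glo luminescence readout of viability in wild type DT40 cells after 40 h compound exposure at 37 C/5% CO2; 300 cells/well; reagent incubated 30 min at room temperature before reading.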

Assay [8] is described as follows: qHTS assay to identify small molecule antagonists of the androgen receptor (AR) signaling pathway - cell viability counter screen (AID 743033; further: nearly all actives have a fitted effect of over 45% in size).
The target in assay [9] is Estrogen receptor (Homo sapiens) (UniProt P03372). Briefly: qHTS assay to identify small molecule agonists of the estrogen receptor alpha (ER-alpha) signaling pathway (AID 743075; calls by dose curve;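 further: HEK293 GripTite cells with ER-alpha and UAS-driven beta-lactamase reporter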).
Chain of Estrogen receptor (Homo sapiens) (P03372 whole entry, looked up): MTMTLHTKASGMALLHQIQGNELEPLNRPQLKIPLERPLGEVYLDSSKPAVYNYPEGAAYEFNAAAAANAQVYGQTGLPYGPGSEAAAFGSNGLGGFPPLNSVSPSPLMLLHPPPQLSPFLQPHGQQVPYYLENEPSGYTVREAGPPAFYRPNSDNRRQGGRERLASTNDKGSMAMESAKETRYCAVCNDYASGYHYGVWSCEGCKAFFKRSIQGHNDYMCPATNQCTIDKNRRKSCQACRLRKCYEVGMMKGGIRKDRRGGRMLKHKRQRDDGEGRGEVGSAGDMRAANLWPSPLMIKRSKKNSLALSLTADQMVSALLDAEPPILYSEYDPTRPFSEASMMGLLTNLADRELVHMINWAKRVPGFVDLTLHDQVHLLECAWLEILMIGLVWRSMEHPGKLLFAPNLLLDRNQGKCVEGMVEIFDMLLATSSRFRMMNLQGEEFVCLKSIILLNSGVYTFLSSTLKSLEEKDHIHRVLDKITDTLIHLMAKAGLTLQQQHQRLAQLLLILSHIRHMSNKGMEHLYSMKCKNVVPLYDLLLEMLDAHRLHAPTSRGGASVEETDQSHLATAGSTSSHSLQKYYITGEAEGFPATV
For assay [10] the target is unchanged. The assay can be described thus: qHTS assay to identify small molecule agonists of the estrogen receptor alpha (ER-alpha) signaling pathway using the BG1 cell line (AID 743079). Further: nearly all actives have a fitted effect of over 20% in size.
Assay [11] can be described thus: qHTS assay to identify small molecule antagonists of the estrogen receptor alpha (ER-alpha) signaling pathway using the BG1 cell line (AID 743080; calls by dose curve;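 further: BG1 cells stimulated with 17beta-estradiol alongside compound; series mostly up to about 70 µM; nearly all actives have a fitted effect of over 25% in size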). In outline:
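Readout is ONE-Glo luminescence, taken 30 min at room temperature after reagent addition, preceded by a CellTiter-Fluor viability read; BG1-Luc-4E2 cells had received compound and 17beta-estradiol for 21.5 h at 37 C.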

Assay [12] in a line: qHTS assay to identify small molecule that activate the aryl hydrocarbon receptor (AhR) signaling pathway - cell viability counter screen (AID 743086).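 Further: HepG2 liver cells carrying the AhR DRE luciferase reporter; series mostly up to about 70 µM; nearly all actives have a fitted effect of over 45% in size.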 In outline:
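HepG2-AhR-luc (HG2L7.5c1) cells, 4000/well, were preincubated 5 h at 37C, exposed to compound in qHTS format for 24 hr at 37C, then given CellTiter-Fluor for 30 min; viability was read as fluorescence in the reporter wells.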

Assay [13] has as its target Peroxisome proliferator-activated receptor gamma (Homo sapiens) (UniProt P37231). The assay can be described thus: qHTS assay to identify small molecule agonists of the peroxisome proliferator-activated receptor gamma (PPARg) signaling pathway (AID 743094; active means well fitted activation curve with a large enough effect in the signal ratio in the repeat runs, not every such curve was filed as active; the % refers to the signal ratio). The method in brief: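 HEK293H PPARg-bla cells, 5 h settle at 37C/5% CO2; compound (DMSO) 17 h, 37C; B/G FRET substrate 1 h RT; fluorescence intensity read-out. qHTS format.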

Assay [14] addresses Nuclear receptor subfamily 1 group I member 2 (Rattus norvegicus) (UniProt Q9R1A7). Briefly: Rat pregnane X receptor (rPXR) activation by small molecules, qHTS assay (AID 1346983). Further: nearly all actives have a fitted effect of over 20% in size. Conditions: rPXR luciferase reporter cells, One-Glo luminescence, 24 h; max activation: stronger effect = higher value. In outline: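 Cell-based rPXR luciferase reporter assay, 2,000 cells per well, rested 5hr at 37 C before compound addition in DMSO, then 24 hr at 37 C. One-Glo reagent was added and luminescence read after 30 min at room temperature.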

The target in assay [15] is Nuclear receptor subfamily 1 group I member 2 (Homo sapiens) (UniProt O75469). The assay can be described thus: CYP3A4 induction through human pregnane X receptor (PXR) by small molecules, qHTS assay (AID 1346984). Further: nearly all actives have a fitted effect of over 40% in size. The method in brief:
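HepG2-derived DPX-2 line carrying PXR plus a CYP3A4-promoter luciferase reporter; cells plated 5 hr, compound-exposed 24 hr at 37C. CYP3A4 activity probed with 3uM (final) Luciferin-IPA for 3hr, then luciferase read after One-Glo.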

Assay [16] shares this target. Briefly: Human pregnane X receptor (PXR) activation by small molecules, qHTS assay (AID 1346985). Further: nearly all actives have a fitted effect of over 40% in size. In outline: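 DPX-2 cells (HepG2 co-transfected with a PXR response element and a CYP3A4-promoter luciferase construct) were seeded at 2,000 per well, rested 5 hr at 37C, then exposed to DMSO-dissolved compounds for 24 hr. Activation was read as luciferase luminescence.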

Assay [17] deals with Glucocorticoid receptor (Homo sapiens) (UniProt P04150). The assay can be described thus: qHTS assay to identify small molecule agonists of the glucocorticoid receptor (GR) signaling pathway (AID 720691; active means well fitted activation curve with a large enough effect in the signal ratio in the repeat runs, not every such curve was filed as active; the % refers to the signal ratio). In outline: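 HeLa GR-bla reporter line; cells pre-incubated 4 h, compound in DMSO 18 h at 37 C; LiveBLAzer B/G FRET substrate 2 h RT; fluorescence intensity read-out.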
Chain of Glucocorticoid receptor (Homo sapiens) (P04150 whole entry, looked up): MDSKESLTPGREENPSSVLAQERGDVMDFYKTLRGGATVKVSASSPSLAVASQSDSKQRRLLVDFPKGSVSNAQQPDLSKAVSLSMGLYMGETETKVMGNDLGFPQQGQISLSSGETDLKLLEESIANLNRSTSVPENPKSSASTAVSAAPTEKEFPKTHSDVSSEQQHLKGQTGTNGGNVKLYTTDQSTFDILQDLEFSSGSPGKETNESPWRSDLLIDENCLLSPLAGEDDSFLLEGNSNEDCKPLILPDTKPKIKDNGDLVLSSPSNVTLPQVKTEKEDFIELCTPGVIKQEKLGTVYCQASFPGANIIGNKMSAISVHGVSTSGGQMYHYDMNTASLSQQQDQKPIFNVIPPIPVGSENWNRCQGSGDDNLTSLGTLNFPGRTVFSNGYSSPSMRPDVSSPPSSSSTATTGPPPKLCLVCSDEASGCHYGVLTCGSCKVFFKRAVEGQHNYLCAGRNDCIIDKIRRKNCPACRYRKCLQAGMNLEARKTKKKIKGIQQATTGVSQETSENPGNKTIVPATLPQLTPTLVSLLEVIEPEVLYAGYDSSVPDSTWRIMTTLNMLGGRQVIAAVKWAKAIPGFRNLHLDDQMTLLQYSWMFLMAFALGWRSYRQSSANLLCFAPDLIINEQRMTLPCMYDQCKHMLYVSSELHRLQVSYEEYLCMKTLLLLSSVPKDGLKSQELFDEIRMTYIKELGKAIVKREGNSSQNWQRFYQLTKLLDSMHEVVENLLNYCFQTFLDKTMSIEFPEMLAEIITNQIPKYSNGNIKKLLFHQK
Assay [18] is described as follows: qHTS assay to identify small molecule antagonists of the androgen receptor (AR) signaling pathway using the MDA cell line - cell viability counter screen (AID 743041; further: nearly all actives have a fitted effect of over 45% in size). The method in brief:
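In this qHTS counter assay, fluorescence intensity after CellTiter-Fluor addition indicated viability of MDA-kb2 AR-luc cells given compounds and R1881 for 16 h at 37C.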

Assay [19] in a line: qHTS assay to identify small molecule antagonists of the thyroid receptor (TR) signaling pathway - cell viability counter screen (AID 743064). Further: nearly all actives have a fitted effect of over 50% in size. The method in brief: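 Counter screen for cytotoxicity: compound plus T3 (1 nM final) on GH3.TRE-Luc cells, 23.5 h at 37 °C, then fluorescence viability readout with CellTiter-Fluor.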
The nature of assay [20]: qHTS assay for identifying genotoxic compounds that show differential cytotoxicity against isogenic chicken DT40 cell lines with known DNA damage response pathways - Rev3 mutant cell line (AID 743014). Further: nearly all actives have a fitted effect of over 55% in size.
On the % scale 0 is the no-effect control and ±100 the full control effect.

Chain of Nuclear receptor subfamily 1 group I member 2 (Rattus norvegicus) (Q9R1A7 whole entry, looked up): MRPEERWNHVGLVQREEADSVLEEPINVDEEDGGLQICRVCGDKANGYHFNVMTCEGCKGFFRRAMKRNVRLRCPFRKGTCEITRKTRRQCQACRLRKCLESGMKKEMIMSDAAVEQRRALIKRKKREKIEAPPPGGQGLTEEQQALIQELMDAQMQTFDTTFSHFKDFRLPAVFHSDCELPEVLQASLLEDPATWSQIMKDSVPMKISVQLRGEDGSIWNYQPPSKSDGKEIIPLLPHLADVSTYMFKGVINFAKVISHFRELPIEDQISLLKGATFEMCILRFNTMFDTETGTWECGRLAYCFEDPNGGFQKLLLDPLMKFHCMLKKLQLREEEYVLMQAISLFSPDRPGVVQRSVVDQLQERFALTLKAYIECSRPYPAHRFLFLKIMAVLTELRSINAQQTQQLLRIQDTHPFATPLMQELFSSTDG
Chain of Peroxisome proliferator-activated receptor gamma (Homo sapiens) (P37231 whole entry, looked up): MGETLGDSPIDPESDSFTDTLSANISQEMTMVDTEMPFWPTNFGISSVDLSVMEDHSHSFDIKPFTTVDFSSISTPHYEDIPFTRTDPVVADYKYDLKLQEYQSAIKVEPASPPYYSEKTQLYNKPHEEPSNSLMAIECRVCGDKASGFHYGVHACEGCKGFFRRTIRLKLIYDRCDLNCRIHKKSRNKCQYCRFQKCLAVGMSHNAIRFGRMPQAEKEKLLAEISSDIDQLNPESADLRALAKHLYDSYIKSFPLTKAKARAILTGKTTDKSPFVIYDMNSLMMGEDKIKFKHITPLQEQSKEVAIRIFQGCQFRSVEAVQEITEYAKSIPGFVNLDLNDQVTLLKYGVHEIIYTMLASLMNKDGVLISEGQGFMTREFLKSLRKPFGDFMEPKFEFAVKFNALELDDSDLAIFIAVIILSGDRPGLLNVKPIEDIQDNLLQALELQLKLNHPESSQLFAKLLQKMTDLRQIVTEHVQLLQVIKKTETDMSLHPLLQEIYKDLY

`CCC(=O)O[C@]1(c2ccccc2)CCN(C)C[C@H]1C`: the Potency entry in assay [1], in [2], in assay [3], in assay [5], in [8] and in assay [9] was “inactive” each time. For the same compound, the Potency result in assay [10], in [11], in [12], in assay [13], in assay [15] and in [16] was “inactive” throughout. Besides, the outcome in [4] and in assay [6] was inactive. Further, the Potency in assay [7] is 21.1 µM (active). Further, in assay [14], the max activation was -0.104% (inactive).
`[S]=[Sb](=[S])[S][Sb](=[S])=[S]`: the Potency result in assay [1], in [2], in assay [3], in assay [17], in [18] and in assay [19] was “inactive” throughout. The Potency entry in assay [9], in [10], in assay [11], in [13], in assay [15] and in assay [16] was “inactive” throughout. The result in [4] and in assay [6] was inactive. For the same compound, the max activation in assay [14] is -0.774% (inactive).
Regarding `C#CC(C)(O)CC` (stereo unspecified), the Potency result in assay [1], in assay [2], in [5], in [17], in assay [7] and in assay [20] was “inactive” each time. The Potency result in assay [8], in [18], in assay [9], in assay [10], in [11] and in [12] was “inactive” in each case. In addition, the Potency result in [13], in assay [15] and in assay [16] was “inactive” each time. Besides, the outcome in assay [4] and in assay [6] was inactive. Besides, the max activation in assay [14] is -2.56% (inactive).
Turning to `c1cc2c(c(NC3=NCCN3)c1)CCCC2`, the Potency result in [1], in [3], in [5], in [17], in assay [8] and in assay [18] was “inactive” throughout. The Potency entry in assay [12], in [15] and in [16] was “inactive” throughout. Besides, the compound was called inactive in assay [4] and in assay [6]. In addition, the max activation in [14] is -5.45% (inactive).
Regarding `COC1=CC=C2[C@H]3Cc4ccc(OC)c5c4[C@@]2(CCN3C)[C@H]1O5`, the Potency entry in assay [1], in assay [2], in assay [3], in [5], in [17] and in assay [7] was “inactive” in each case. Further, the Potency entry in assay [20], in [8], in assay [18], in [19], in [9] and in [10] was “inactive” throughout. In addition, the Potency result in assay [11], in [12], in assay [13], in assay [15] and in assay [16] was “inactive” in each case. Also, the result in assay [6] was inactive. The max activation in [14] was -7.33% (inactive).
Turning to `CNC(=O)OCC[N+](C)(C)C`, the Potency entry in [1], in [2], in assay [3], in assay [5], in [17] and in assay [7] was “inactive” each time. Moreover, the Potency result in assay [20], in assay [8], in assay [18], in [19], in [9] and in assay [10] was “inactive” each time. In addition, the Potency result in [11], in assay [12], in assay [15] and in assay [16] was “inactive” in each case. Further, the call in assay [4] and in assay [6] was inactive. The max activation in assay [14] was 0.49% (inactive).
Turning to `CCC(N)Cc1c[nH]c2ccccc12` (stereo unspecified), the Potency result in [1], in [2], in assay [3], in assay [20], in assay [8] and in [18] was “inactive” in each case. The Potency entry in assay [19], in [11], in assay [12], in [13], in assay [15] and in [16] was “inactive” in each case. Moreover, the outcome in [4] was inactive. Moreover, the Potency entry in [7] was “inactive and 68.8 µM (active)”. Further, in assay [14], the max activation is -0.551% (inactive).
Regarding `O=C(C[C@@H]1NCCC[C@H]1O)Cn1cnc2cc(Br)c(Cl)cc2c1=O`, the Potency result in assay [1], in [2], in assay [3], in [17], in assay [7] and in assay [20] was “inactive” in each case. The Potency entry in assay [8], in assay [18], in [9], in assay [10], in assay [11] and in assay [12] was “inactive” in each case. Further, the Potency result in [15] and in assay [16] was “inactive” each time. Moreover, the compound was called inactive in assay [4] and in assay [6]. The max activation in assay [14] is 5.28% (inactive).
